Results published in PMC10668032, “Altered binding affinity of SIX1-Q177R correlates with enhanced WNT5A and WNT pathway effector expression in Wilms tumor”.
Whole data set: some 33,000 sequences, median “e-score” near -0.053, cut for the highest 2% near 0.38. The full list was thinned out, with the highest values kept by preference.

target: T1, SIX1 homeodomain (reference allele) (human, UniProt Q15475 108-198); test: universal protein binding microarray; Universal all-10-mer PBM (8x60K, AMADID 030236), 300 nM GST-tagged protein, Alexa Fluor 488 anti-GST; buffer, salt, pH and temperature not stated (as in Berger); high values mean tight binding; conditions: protein: ivt; tags: N-terminal GST; dsDNA, one strand shown
T1 sequence: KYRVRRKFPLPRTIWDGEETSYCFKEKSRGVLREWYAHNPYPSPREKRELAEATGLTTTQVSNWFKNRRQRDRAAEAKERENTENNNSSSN
How it was run: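 GST-tagged homeodomains were made by in vitro transcription/translation and quantified by anti-GST western blot against a recombinant GST standard curve. They were applied in duplicate at 300 nM final concentration to universal 'all 10-mer' protein binding microarrays (8×60K format). Binding was quantified as 8-mer E-scores with the Universal PBM Analysis Suite.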

| Sequence | binding signal |
| --- | --- |
| CTATGATA | 0.394 ± 0.0185 E-score |
| GACACCCC | 0.436 ± 0.0137 E-score |
| CTATGAGA | 0.177 ± 0.0191 E-score |
| ATCGAGAC | 0.217 ± 0.013 E-score |
| CATACAGA | 0.196 ± 0.0391 E-score |
| AGAGTGAT | 0.268 ± 0.0506 E-score |
| ACGTATCT | 0.339 ± 0.0607 E-score |
| ACACCTAG | 0.231 ± 0.0166 E-score |
| CGGTGATA | 0.4094 ± 0.00389 E-score |
| CCGGCTAA | 0.178 ± 0.0089 E-score |
| AGATCCCG | 0.302 ± 0.0627 E-score |
| AGGTATAT | 0.357 ± 0.03 E-score |
| ATGATAGG | 0.387 ± 0.0153 E-score |
| ATCCCTCC | 0.329 ± 0.0164 E-score |
| CAGGATCG | 0.297 ± 0.0493 E-score |
| CCGTATCC | 0.438 ± 0.0211 E-score |
| CATCCGTA | 0.168 ± 0.00426 E-score |
| GATACTAC | 0.432 ± 0.0131 E-score |
| ACTCATAT | 0.25 ± 0.0849 E-score |
| AGCCGATC | 0.329 ± 0.0103 E-score |
| ATAGATCC | 0.302 ± 0.00993 E-score |
| ATCGGTCG | 0.225 ± 0.0271 E-score |
| TAATGATA | 0.36 ± 0.0576 E-score |
| ATAATACC | 0.421 ± 0.0503 E-score |
| CGGTATCC | 0.451 ± 0.0218 E-score |
| ATCGCGAT | 0.334 ± 0.0159 E-score |

| Sequence | binding signal |
| --- | --- |
| CCGTGATC | 0.364 ± 0.0193 E-score |
| CTTCGATC | 0.152 ± 0.112 E-score |
| ACGTATAT | 0.271 ± 0.065 E-score |
| ATCTATCG | 0.23 ± 0.0219 E-score |
| ATGATCGA | 0.173 ± 0.029 E-score |
| CGTGATCA | 0.181 ± 0.00373 E-score |
| GAATAATC | 0.209 ± 0.0094 E-score |
| ATATCAAT | 0.421 ± 0.0559 E-score |
| AATACCGG | 0.273 ± 0.0276 E-score |
| AAGTATTG | 0.157 ± 0.085 E-score |
| CATCGATA | 0.308 ± 0.015 E-score |
| CCCGTATC | 0.469 ± 0.0109 E-score |
| ATATCCAG | 0.373 ± 0.0215 E-score |
| ATACGGAG | 0.193 ± 0.0505 E-score |
| GCATCGGA | 0.161 ± 0.101 E-score |
| AGCTCGAT | 0.227 ± 0.00607 E-score |
| TGACCCCA | 0.198 ± 0.0237 E-score |
| ACTGGTAT | 0.386 ± 0.034 E-score |
| ATTTATCC | 0.198 ± 0.0661 E-score |
| AACGGGAT | 0.243 ± 0.0163 E-score |
| GGGTGTCA | 0.4698 ± 0.00156 E-score |
| CTTTGATC | 0.213 ± 0.0316 E-score |
| ATGGCATC | 0.155 ± 0.0404 E-score |
| ATATCTCG | 0.378 ± 0.0423 E-score |
| CGTAATAC | 0.256 ± 0.0115 E-score |
| ATACATTC | 0.188 ± 0.0482 E-score |

| Sequence | binding signal |
| --- | --- |
| AGGGATCG | 0.386 ± 0.0182 E-score |
| ACCTGAGA | 0.158 ± 0.0127 E-score |
| ATATCCAT | 0.389 ± 0.0181 E-score |
| GATCAGAC | 0.249 ± 0.0505 E-score |
| GACCGATC | 0.246 ± 0.028 E-score |
| CATACACC | 0.256 ± 0.0714 E-score |
| GGTGAGAA | 0.162 ± 0.0553 E-score |
| ACAATATG | 0.239 ± 0.0268 E-score |
| CGGCTCGA | 0.15 ± 0.146 E-score |
| AAGGTGAT | 0.1945 ± 0.00188 E-score |
| CATATCGG | 0.401 ± 0.0215 E-score |
| CGATAGTA | 0.263 ± 0.0297 E-score |
| CTGGTGTA | 0.313 ± 0.0189 E-score |
| CTGGTGTC | 0.414 ± 0.0127 E-score |
| TCTCATAA | 0.161 ± 0.0418 E-score |
| ACACCTTG | 0.186 ± 0.0328 E-score |
| ATCTGGGC | 0.24 ± 0.0045 E-score |
| AGTATTGG | 0.204 ± 0.0532 E-score |
| CACGTATC | 0.433 ± 0.00889 E-score |
| CCATCTCA | 0.164 ± 0.00629 E-score |
| AGATCCAT | 0.254 ± 0.00332 E-score |
| ATATAGCG | 0.164 ± 0.0414 E-score |
| AATACCTG | 0.178 ± 0.0145 E-score |
| AATATACC | 0.32 ± 0.0474 E-score |
| ATATCAAA | 0.374 ± 0.0809 E-score |
| ATCTCCAC | 0.204 ± 0.00599 E-score |

| Sequence | binding signal |
| --- | --- |
| ACACCTTC | 0.219 ± 0.032 E-score |
| CATATCGA | 0.417 ± 0.00575 E-score |
| ATACCTCC | 0.403 ± 0.0208 E-score |
| CATACCGG | 0.166 ± 0.0474 E-score |
| GGATAGCC | 0.3501 ± 0.00233 E-score |
| CGGATCAC | 0.463 ± 0.00697 E-score |
| ATAGCCCC | 0.181 ± 0.0335 E-score |
| AACAGATC | 0.2 ± 0.0405 E-score |
| ACTGCTAT | 0.177 ± 0.0391 E-score |
| CCGGTGTA | 0.332 ± 0.0356 E-score |
| ATACCATC | 0.384 ± 0.0257 E-score |
| TACTCGCA | 0.154 ± 0.0249 E-score |
| GAGATATA | 0.359 ± 0.0685 E-score |
| ACACCGGC | 0.28 ± 0.0468 E-score |
| ATCCGGAG | 0.299 ± 0.0152 E-score |
| ACATACCG | 0.162 ± 0.0512 E-score |
| CAACTATC | 0.168 ± 0.0786 E-score |
| ATAGCTTA | 0.214 ± 0.0605 E-score |
| ATCACCAG | 0.166 ± 0.0324 E-score |
| GTGTCCAA | 0.221 ± 0.057 E-score |
| ATACCCGA | 0.407 ± 0.00771 E-score |
| GCATACTA | 0.22 ± 0.00291 E-score |
| ATGAGATA | 0.262 ± 0.0851 E-score |
| ATACTATC | 0.401 ± 0.0105 E-score |
| ATGCATGA | 0.162 ± 0.0129 E-score |
| TGATACAA | 0.337 ± 0.0251 E-score |

| Sequence | binding signal |
| --- | --- |
| ATCGAAGG | 0.179 ± 0.0692 E-score |
| ATCTTCCC | 0.174 ± 0.0102 E-score |
| ATCCCATG | 0.311 ± 0.0488 E-score |
| AGTATCGA | 0.418 ± 0.0178 E-score |
| ATATGAGC | 0.208 ± 0.0956 E-score |
| CAAGGATC | 0.351 ± 0.0137 E-score |
| ATACGCGG | 0.182 ± 0.0649 E-score |
| GAAATACC | 0.1851 ± 0.00123 E-score |
| AATGATAC | 0.467 ± 0.0253 E-score |
| CATACACG | 0.157 ± 0.0344 E-score |
| GACCATGA | 0.216 ± 0.0376 E-score |
| AAGATACT | 0.295 ± 0.0825 E-score |
| ATCGGACA | 0.237 ± 0.0182 E-score |
| GATAGGAC | 0.22 ± 0.0517 E-score |
| ATGTATCA | 0.448 ± 0.011 E-score |
| CCAGATAC | 0.409 ± 0.0168 E-score |
| AGGATACG | 0.386 ± 0.0183 E-score |
| CCAAGATC | 0.22 ± 0.0354 E-score |
| GGATATTA | 0.355 ± 0.0417 E-score |
| AAACCCGA | 0.165 ± 0.0599 E-score |
| TAACACGA | 0.19 ± 0.0238 E-score |
| AGACGTAT | 0.319 ± 0.0844 E-score |
| ACTAGTAT | 0.249 ± 0.0623 E-score |
| GCTAGATA | 0.255 ± 0.0399 E-score |
| ACCGATAG | 0.352 ± 0.018 E-score |
| ATCAAGCG | 0.228 ± 0.0527 E-score |

| Sequence | binding signal |
| --- | --- |
| ATATGCAG | 0.222 ± 0.0653 E-score |
| TATCACGA | 0.373 ± 0.0201 E-score |
| ACGATATA | 0.296 ± 0.0641 E-score |
| AAAGGATC | 0.279 ± 0.0681 E-score |
| ATCGACAC | 0.306 ± 0.0819 E-score |
| ATTGAGTA | 0.192 ± 0.0104 E-score |
| CATCGGGA | 0.164 ± 0.0507 E-score |
| CCGATCAC | 0.346 ± 0.0289 E-score |
| ACACCCAG | 0.278 ± 0.0263 E-score |
| GATATCCC | 0.487 ± 0.00837 E-score |
| CAGTGTCA | 0.249 ± 0.0216 E-score |
| ATGATGCC | 0.157 ± 0.00805 E-score |
| ATACCTTC | 0.323 ± 0.0961 E-score |
| ATGGATAG | 0.247 ± 0.00822 E-score |
| CGGTATAC | 0.393 ± 0.00578 E-score |
| AGGATAAC | 0.211 ± 0.00987 E-score |
| GATCACTA | 0.371 ± 0.0113 E-score |
| CATATTAG | 0.191 ± 0.0531 E-score |
| GATATTGC | 0.323 ± 0.0993 E-score |
| GATCTGAC | 0.238 ± 0.00706 E-score |
| CAGGGATA | 0.328 ± 0.0119 E-score |
| CATATCAA | 0.452 ± 0.0378 E-score |
| AACACCAG | 0.164 ± 0.0278 E-score |
| ACGTATTG | 0.211 ± 0.0377 E-score |
| ACTGATCC | 0.398 ± 0.007 E-score |
| AAGTATAT | 0.184 ± 0.103 E-score |

| Sequence | binding signal |
| --- | --- |
| CCGCTATA | 0.176 ± 0.0395 E-score |
| ACTGGGAT | 0.239 ± 0.0081 E-score |
| ATGTATGA | 0.261 ± 0.0176 E-score |
| ATATCAGA | 0.408 ± 0.0495 E-score |
| GGTGATCA | 0.315 ± 0.0247 E-score |
| CTGTATTA | 0.18 ± 0.00737 E-score |
| ATAGGAGA | 0.185 ± 0.0295 E-score |
| CCATCTGA | 0.259 ± 0.0253 E-score |
| CCCTATCC | 0.359 ± 0.0609 E-score |
| ATGATACG | 0.48 ± 0.01 E-score |
| AATGTATA | 0.259 ± 0.0211 E-score |
| ATAGATAG | 0.167 ± 0.0369 E-score |
| ACATAGTA | 0.205 ± 0.029 E-score |
| TCTATACA | 0.243 ± 0.0131 E-score |
| TACCCCCA | 0.243 ± 0.0116 E-score |
| ATACAGGA | 0.228 ± 0.0565 E-score |
| CCGGATGA | 0.275 ± 0.0448 E-score |
| AAGATATG | 0.303 ± 0.0441 E-score |
| AGGGCGAT | 0.284 ± 0.0121 E-score |
| AGGATCTG | 0.244 ± 0.0478 E-score |
| CACATATC | 0.404 ± 0.0155 E-score |
